About 79,000 compounds went through this panel and 15% of them were active in at least one assay; those are over-represented in the sample as a whole. Calls of active or inactive are those of the source. Cut-off read from the data, not from the text of the source: active = growth inhibition above about 70%; inactive = the rest.
Tests used:
[1] = NCI Yeast Anticancer Drug Screen. Data for the rad50EPP+ strain (AID 151);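 note: 0% = growth of vehicle-treated control cultures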; conditions: S. cerevisiae rad50 mutant strain, hits give high values
In short: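 Compounds were applied to the rad50EPP+ yeast strain, which bears a defined DNA repair alteration, and growth inhibition was determined relative to vehicle-treated cultures.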

[2] = NCI Yeast Anticancer Drug Screen. Data for the mgt1 strain (AID 153); conditions: S. cerevisiae mgt1 mutant growth inhibition, hits give high values
In short: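 Strain: mgt1 yeast, one of a set carrying defined DNA damage repair or cell cycle control alterations. Compound-treated growth compared with vehicle.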

[3] = NCI Yeast Anticancer Drug Screen. Data for the rad50 strain (AID 155);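 note: 0% = growth of vehicle-only cultures of the same strain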; conditions: S. cerevisiae rad50 strain growth inhibition, hits give high values
In short: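 Relative growth inhibition (compound vs vehicle) was measured in yeast with a defined repair-gene alteration.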

[4] = NCI Yeast Anticancer Drug Screen. Data for the mec2-1 strain (AID 157); conditions: S. cerevisiae mec2-1 strain, hits give high values
In short: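 Strain: mec2-1 (DNA repair/cell cycle alteration). Compound exposure, then growth measured; inhibition expressed relative to vehicle.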

[5] = NCI Yeast Anticancer Drug Screen. Data for the rad14 strain (AID 159);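 note: 0% = growth of vehicle-treated control cultures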; conditions: S. cerevisiae rad14 strain growth inhibition, hits give high values
In short: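 Screen for anticancer potential: a yeast strain altered in DNA damage repair is grown with compound, and reduced growth is quantified against vehicle controls.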

[6] = NCI Yeast Anticancer Drug Screen. Data for the sgs1 mgt1 strain (AID 161);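 note: 0% = growth of cultures given vehicle only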; conditions: S. cerevisiae sgs1 mgt1 strain, hits give high values
In short: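 Test agents were incubated with a DNA-repair-mutant yeast strain. Growth was then read and compared against vehicle-treated controls.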

[7] = NCI Yeast Anticancer Drug Screen. Data for the CLN2oe strain (AID 163);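 note: 0% = growth of vehicle-only control cultures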; conditions: S. cerevisiae CLN2oe strain, hits give high values
In short: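 Growth of a genetically modified yeast strain is measured after compound exposure and compared with cultures given vehicle alone.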

[8] = NCI Yeast Anticancer Drug Screen. Data for the cln2 rad14 strain (AID 165);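 note: 0% = growth equal to vehicle treated cultures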; conditions: S. cerevisiae cln2 rad14 strain, hits give high values
In short: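 Compounds are applied to the cln2 rad14 yeast strain, and growth is then compared with that of vehicle-treated cultures to give inhibition.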

[9] = NCI Yeast Anticancer Drug Screen. Data for the bub3 strain (AID 167); conditions: S. cerevisiae bub3 mutant strain, hits give high values
In short: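 Screening used yeast with an engineered genetic alteration affecting cell cycle control. Compound-exposed cultures were compared with vehicle cultures, and reduced growth was taken as inhibition.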

[10] = NCI Yeast Anticancer Drug Screen. Data for the wt2 strain (AID 169);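 note: 0% = growth of vehicle-treated yeast cultures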; conditions: S. cerevisiae wt2 strain growth inhibition, hits give high values
In short: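 This strain belongs to a panel of yeast strains with defined genetic alterations in DNA damage repair or cell cycle control. Compounds are applied, and growth inhibition is measured against vehicle-treated cultures.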

[11] = NCI Yeast Anticancer Drug Screen. Data for the mlh1 strain (AID 171);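 note: 0% = growth of vehicle-treated control cultures of the same strain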; conditions: S. cerevisiae mlh1 strain growth inhibition, hits give high values
In short: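 Growth of the mutant yeast strain after compound exposure, expressed as inhibition relative to vehicle-only controls.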

[12] = NCI Yeast Anticancer Drug Screen. Data for the sgs1 strain (AID 173);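 note: 0% = growth of vehicle-only control cultures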; conditions: S. cerevisiae sgs1 mutant, hits give high values
In short: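 Growth of a yeast strain bearing a defined genetic alteration is measured after compound treatment. Inhibition is expressed relative to vehicle-only controls.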

[13] = NCI Yeast Anticancer Drug Screen. Data for the mlh1 rad18 strain (AID 175); conditions: S. cerevisiae mlh1 rad18 strain growth inhibition, hits give high values
In short: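 Read-out is yeast growth inhibition, calculated against vehicle-only controls. The compound was applied to a strain engineered with DNA damage repair alterations.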

[14] = NCI Yeast Anticancer Drug Screen. Data for the rad18 strain (AID 177); conditions: S. cerevisiae rad18 mutant growth inhibition, hits give high values
In short: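 Growth of the mutant yeast strain after compound exposure, normalised to vehicle-only cultures.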

[15] = at 5.0 µM (retest, dose inferred, filed as 0.5)
[16] = at 50.0 µM (retest, dose inferred, filed as 5.0)

Measured: growth inhibition

O=S(=O)(Oc1c(Cl)cc(Cl)cc1Cl)c1ccccc1
active: [1]; at 33.0 µM 71% | [1]; at 100.0 µM 89%
inactive: [1]; at 1.2 µM 8% | [1]; at 3.7 µM 23% | [1]; at 11.0 µM 37% | [2]; at 1.2 µM -3% | [2]; at 3.7 µM -5% | [2]; at 11.0 µM -2% | [2]; at 33.0 µM 9% | [2]; at 100.0 µM 30% | [3]; at 1.2 µM 0% | [3]; at 3.7 µM 3% | [3]; [15] 8% | [3]; at 11.0 µM 10% | [3]; at 33.0 µM 14% | [3]; [16] 12% | [3]; at 50.0 µM 10.2% | [3]; at 100.0 µM 14% | [4]; at 1.2 µM -4% | [4]; at 3.7 µM -1% | [4]; [15] -9% | [4]; at 11.0 µM 1% | [4]; at 33.0 µM 4% | [4]; [16] 20% | [4]; at 50.0 µM 40.5% | [4]; at 100.0 µM 13% | [5]; at 1.2 µM 0% | [5]; at 3.7 µM 0% | [5]; at 11.0 µM 8% | [5]; at 33.0 µM 11% | [5]; at 100.0 µM 12% | [6]; [15] 2% | [6]; [16] 47% | [6]; at 50.0 µM 66.3% | [7]; at 1.2 µM -1% | [7]; at 3.7 µM -4% | [7]; at 11.0 µM -14% | [7]; at 33.0 µM -14% | [7]; at 100.0 µM -8% | [8]; [15] -18% | [8]; [16] 20% | [8]; at 50.0 µM -33.5% | [9]; at 1.2 µM -1% | [9]; at 3.7 µM -4% | [9]; [15] 0% | [9]; at 11.0 µM -2% | [9]; at 33.0 µM 0% | [9]; [16] -8% | [9]; at 50.0 µM 55.4% | [9]; at 100.0 µM 14% | [10]; at 1.2 µM -1% | [10]; at 3.7 µM -4% | [10]; at 11.0 µM -7% | [10]; at 33.0 µM -2% | [10]; at 100.0 µM 10% | [11]; at 1.2 µM -1% | [11]; at 3.7 µM -2% | [11]; at 11.0 µM -10% | [11]; at 33.0 µM 13% | [11]; at 100.0 µM 28% | [12]; at 1.2 µM -3% | [12]; at 3.7 µM -1% | [12]; at 11.0 µM 11% | [12]; at 33.0 µM 22% | [12]; at 100.0 µM 11% | [13]; [15] -7% | [13]; [16] 56% | [13]; at 50.0 µM 63.6% | [14]; at 1.2 µM -3% | [14]; at 3.7 µM 4% | [14]; at 11.0 µM 12% | [14]; at 33.0 µM 19% | [14]; at 100.0 µM 30%

Source: PubChem BioAssay (NCI)
